Measurements as given in PubChem BioAssay (EPA / NIEHS).
The source made the active and inactive calls. How the source made its calls: active means hit-call score of the fitted dose curve at least 0.9, where 1 is the maximum; inactive means score below 0.9.

Target: Estrogen receptor (Homo sapiens) (UniProt P03372)
Assay: CCTE_Deisenroth_AIME_384WELL_LUC_Shift: CCTE's 384-well Estrogen Receptor Transactivation Assay with AIME metabolic competence data shift (ERTA luciferase; difference in metabolism positive and negative), Deisenroth Lab (AID 2284041);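 further: shift is response with S9 minus without S9 so positive means metabolism raised ER signal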
In short: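 Test chemicals (0.002–200 uM, 10-point) were pre-incubated 2 h with alginate microspheres containing phenobarbital/beta-naphthoflavone-induced male Sprague Dawley rat liver S9 or water, then medium was transferred to VM7Luc4E2 cells for 24 h luciferase readout; shift = S9-positive minus S9-negative normalized response.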

Chain of Estrogen receptor (Homo sapiens) (P03372 whole entry, looked up): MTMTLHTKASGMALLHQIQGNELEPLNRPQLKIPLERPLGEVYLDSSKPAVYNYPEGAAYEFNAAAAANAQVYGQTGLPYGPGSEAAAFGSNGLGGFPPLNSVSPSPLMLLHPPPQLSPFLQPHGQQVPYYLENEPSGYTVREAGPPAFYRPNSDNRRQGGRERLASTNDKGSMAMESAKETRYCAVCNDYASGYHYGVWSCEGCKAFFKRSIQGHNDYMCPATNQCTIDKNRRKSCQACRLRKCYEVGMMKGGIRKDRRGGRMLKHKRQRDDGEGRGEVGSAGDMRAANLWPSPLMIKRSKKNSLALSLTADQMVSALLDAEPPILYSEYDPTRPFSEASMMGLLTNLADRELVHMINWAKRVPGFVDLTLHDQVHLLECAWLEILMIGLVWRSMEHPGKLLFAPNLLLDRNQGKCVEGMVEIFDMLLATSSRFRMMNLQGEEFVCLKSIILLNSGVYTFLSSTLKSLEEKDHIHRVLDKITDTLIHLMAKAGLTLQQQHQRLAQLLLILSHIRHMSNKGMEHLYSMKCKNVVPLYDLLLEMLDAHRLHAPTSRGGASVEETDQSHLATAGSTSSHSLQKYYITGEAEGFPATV

SMILES	AC50	outcome
CC(CCC(=O)O)(c1ccc(O)cc1)c1ccc(O)cc1	20.7 µM (active)	
C=C[C@@]1(C)CC(=O)[C@]2(O)[C@@]3(C)[C@@H](O)CCC(C)(C)[C@@H]3[C@H](O)[C@H](OC(C)=O)[C@@]2(C)O1		inactive
CO[Si](C)(C)OC		inactive
O=c1c(O)c(-c2ccc(O)cc2O)oc2cc(O)cc(O)c12		inactive
O=C(O)/C=C/c1ccccc1		inactive
O=C(O)CCC(=O)O		inactive
CCCC(CC)c1ccccc1 (stereo not given)		inactive
CCCCCC[C@@H](O)C/C=C\CCCCCCCC(=O)OCC(O)CO (stereo not given in full)		inactive
C=C1C[C@H]2[C@@H]3C=C(C)C4=CC(=O)CC[C@]4(C)[C@H]3CC[C@]2(C)[C@@]1(OC(C)=O)C(C)=O		inactive
CCCCCC(=O)OCC		inactive
CCCCCCCCC(CO)CCCCCC (stereo not given)		inactive
CCC1COC(=O)O1 (stereo not given)		inactive
CCOC(=O)C1=NOC(c2ccccc2)(c2ccccc2)C1		inactive
Nc1ccc(C(=O)O)cc1		inactive
N#Cc1ccc(C(c2ccc(C#N)cc2)n2cncn2)cc1		inactive
O=C(O)C1CCC(C(=O)O)CC1 (stereo not given)		inactive
CCCCC/C=C\C/C=C\CCCCCCCC(=O)O		inactive
CC(C)=CCCC(C)=CC#N		inactive
CCCCCCCCCC[N+](C)(CCCCCCCCCC)CCC[Si](OC)(OC)OC		inactive
CCC(C)(O)CCCC(C)C (stereo not given)	67.7 µM (active)	
Cc1ccc([N+](=O)[O-])cc1N		inactive
CCCCCCCCCC(C)=O		inactive
O=C(O)c1cc(O)c2ccccc2c1O		inactive
CC1(C)[C@@H]2CC[C@@]1(C)C(=O)C2		inactive
CC(C)(C)NC(=O)[C@H]1CC[C@H]2[C@@H]3CC[C@H]4NC(=O)C=C[C@]4(C)[C@H]3CC[C@]12C		inactive
